Measured values reported in article PMC4336329 (PLoS ONE, 2015).
In all, about 310,000 compounds went through this assay and about 14,000 (4.5%) showed an effect of 50% or more. The effect is printed as a negative number. Shown is part of a subset that was picked to be rich in strong results.

Target: human ether-à-go-go-related gene (hERG) potassium channel (human, UniProt Q12809)
Test: primary screen, population patch clamp on CHO cells stably expressing hERG; higher = less effect of the substance
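Note: peak tail current of the secondary pulse compared with the same well before compound.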

Sequence of human ether-à-go-go-related gene (hERG) potassium channel (Q12809 whole entry, looked up): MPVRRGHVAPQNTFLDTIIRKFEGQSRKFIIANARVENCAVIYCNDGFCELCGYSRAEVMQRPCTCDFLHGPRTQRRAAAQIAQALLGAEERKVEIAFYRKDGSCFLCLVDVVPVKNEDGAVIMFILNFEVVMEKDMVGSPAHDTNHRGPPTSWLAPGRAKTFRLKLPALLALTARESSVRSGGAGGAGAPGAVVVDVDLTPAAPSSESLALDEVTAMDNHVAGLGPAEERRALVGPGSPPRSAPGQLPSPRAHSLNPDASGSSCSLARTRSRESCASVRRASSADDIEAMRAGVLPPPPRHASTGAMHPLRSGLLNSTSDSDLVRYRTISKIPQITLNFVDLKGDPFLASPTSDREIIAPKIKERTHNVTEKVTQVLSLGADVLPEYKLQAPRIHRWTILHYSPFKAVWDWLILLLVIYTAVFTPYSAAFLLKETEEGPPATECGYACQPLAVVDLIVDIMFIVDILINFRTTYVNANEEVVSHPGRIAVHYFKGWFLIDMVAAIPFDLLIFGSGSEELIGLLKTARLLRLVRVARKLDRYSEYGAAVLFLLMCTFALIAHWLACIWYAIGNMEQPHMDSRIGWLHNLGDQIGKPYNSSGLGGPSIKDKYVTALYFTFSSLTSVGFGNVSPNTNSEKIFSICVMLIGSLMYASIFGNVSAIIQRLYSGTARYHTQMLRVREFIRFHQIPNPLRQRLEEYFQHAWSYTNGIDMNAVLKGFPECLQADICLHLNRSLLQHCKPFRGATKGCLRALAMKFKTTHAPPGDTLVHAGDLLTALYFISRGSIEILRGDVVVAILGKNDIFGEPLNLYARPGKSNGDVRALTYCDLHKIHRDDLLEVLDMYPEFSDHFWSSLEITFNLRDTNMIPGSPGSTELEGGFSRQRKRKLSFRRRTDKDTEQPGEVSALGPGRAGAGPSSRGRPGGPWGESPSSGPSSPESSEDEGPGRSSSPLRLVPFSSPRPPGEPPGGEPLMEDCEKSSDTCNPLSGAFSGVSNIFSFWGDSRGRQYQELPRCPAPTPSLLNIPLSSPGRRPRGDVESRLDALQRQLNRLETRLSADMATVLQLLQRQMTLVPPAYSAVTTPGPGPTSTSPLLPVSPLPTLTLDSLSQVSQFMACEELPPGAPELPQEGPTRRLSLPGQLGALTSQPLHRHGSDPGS

| Compound | hERG current change (%, negative = inhibition) at 10uM |
| --- | --- |
| Nc1nc2n(n1)C(c1cccs1)CC(c1ccccc1)N2 (stereo not shown) | -23.5% |
| CC(C)CCC(CCN1CCCC1)c1ccc2c(c1)OCO2.O=C(O)C(=O)O (stereo not shown) | -78.1% |
| Cc1cc(C(C)(C)C)oc1C(=O)OCC(=O)NC1CCCCC1 | 0.649% |
| COc1cc(NC(=O)CN2CCCCCC2)cc(OC)c1 | 5.28% |
| COc1cccc(NCc2nnc(SCC(=O)NC3CCS(=O)(=O)C3)n2C2CCCCC2)c1 (stereo not shown) | 12.7% |
| O=C(/C=C/c1cccc(Br)c1)NC1CCN(Cc2ccccc2)CC1 | -71.1% |
| Fc1ccc(N=c2ssnc2Cl)c(F)c1 | 22.1% |
| CCOc1ccc(CN2CCN(C(=O)Cc3ccccc3)CC2)cc1.O=C(O)C(=O)O | -44.1% |
| COc1ccc(/C=C/C(=O)C2CC2)cc1Cn1nc(C)c([N+](=O)[O-])c1C | -14.6% |
| CSCCC(NC(=O)COc1cccc2ccccc12)C(=O)O (stereo not shown) | 0.83% |
| CCCCN(C)CCCNC(=O)c1cc(-c2cccs2)nc2ccccc12 | -85.6% |
| CCOC(=O)N1CCN(Cc2ccc(OCC(O)CN3CCCCC3)cc2)CC1 (stereo not shown) | 15.7% |
| CC1=CC(=C(C#N)c2nc3ccccc3s2)C=C(C)N1c1ccc(F)cc1F | 13.3% |
| CC1CCCN(C(=O)c2ccc([N+](=O)[O-])o2)C1 (stereo not shown) | 21.6% |
| O=C(COC(=O)c1c[nH]c2ccccc12)Nc1ccc([N+](=O)[O-])cc1 | -0.338% |
| Nc1ccc(-c2cnc3ccccc3n2)cc1 | 0.217% |
| CCCC(Oc1ccc(Br)cc1)c1nc2c3cc(OC)c(OC)cc3nc(=S)n2[nH]1 (stereo not shown) | 14.5% |
| CCOc1ccc(N(CC(=O)Nc2cccnc2)S(=O)(=O)c2ccc(C)cc2)cc1 | -5.5% |
| C/C(=N/Nc1nc(C)cc(C)n1)c1ccc(Br)cc1 | -14.9% |
| Cc1cccn2cc(-c3cccc(S(=O)(=O)N4CCOCC4)c3)nc12 | 0.676% |

| Compound | hERG current change (%, negative = inhibition) at 10uM |
| --- | --- |
| O=C(NC1CC(=O)c2sccc21)c1ccc(Cl)cc1Cl (stereo not shown) | -35.6% |
| CN(CC(=O)Nc1ccc(Cl)cc1)C(=O)COc1ncnc2ccccc12 | -8.52% |
| Cn1c(N)c(C(=O)COC(=O)/C=C/c2ccc(F)cc2)c(=O)n(C)c1=O | -51.8% |
| Cc1ccc2nc(N3CCC(C(=O)N4CCC5(CC4)OCCO5)CC3)sc2c1 | -19.8% |
| CCOc1ccc(N2C(=O)CC(N3CCN(C4CCc5ccccc5C4)CC3)C2=O)cc1 (stereo not shown) | -71.5% |
| CC(C)COc1nc2ccccc2nc1N1CCN(C)CC1 | -72.9% |
| CSc1ccc(CN(C)C(=O)c2cccc(S(=O)(=O)N3CCN(Cc4ccccc4)CC3)c2)cc1 | -1.76% |
| C/C(=N\NC(=O)CNC(=O)c1cccs1)c1ccc(Cl)c(Cl)c1 | -2.25% |
| CC1CN(S(=O)(=O)c2cccc(C(=O)Nc3ccc(S(=O)(=O)NC4=NCCCCC4)cc3)c2)CC(C)O1 (stereo not shown) | -5.97% |
| Cc1cc(OCC(=O)NCc2ccncc2)c2c3c(c(=O)oc2c1)CCCC3 | -62.2% |
| COc1ccc(OCC(=O)N2CCN(C(=O)COc3ccccc3)CC2)cc1 | -47.5% |
| COC(=O)c1sccc1-n1cccc1C(=O)N1CCOCC1 | -44.5% |
| Cc1cc(NC(=O)NC(=O)c2ccccc2)no1 | 23.1% |
| CC(C)(C)c1cc(NC(=O)Nc2ccccc2OC(F)(F)F)no1 | 26.4% |
| CN([C@@H](C(=O)OC(C)(C)C)c1ccccc1)S(=O)(=O)c1cccc(S(=O)(=O)N(C)[C@@H](C(=O)OC(C)(C)C)c2ccccc2)c1 | 14.3% |
| COCc1cc(C)nc(SCC(=O)Nc2cccc(C)c2)c1C#N | 14.2% |
| O=C(Cc1cccs1)N1CCN(c2cccc(Cl)c2)CC1 | -12% |
| COc1cccc(CNCc2ccccn2)c1OC | 5.32% |
| Cc1ccc(C(=O)C2CN3CCC2CC3)cc1.Cl (stereo not shown) | -37.4% |
| CCNC(=O)CN(CCc1ccccc1)S(C)(=O)=O | 17.8% |

| Compound | hERG current change (%, negative = inhibition) at 10uM |
| --- | --- |
| Cc1ccc(-c2cc(C(=O)N3CCCc4ccccc43)no2)cc1 | -75.6% |
| Cc1ccc(N/N=C(\C#N)C(=N)N2CCCCC2)cc1 | -47.7% |
| COc1ccc(S(=O)(=O)N2CCOCC2)c(C)c1C | 5.99% |
| O=C(NNc1nc(-c2ccccc2)c2cc(Br)ccc2n1)c1ccc(S(=O)(=O)N2CCCCC2)cc1 | 8.26% |
| Cc1cc(C)nc(Sc2nc(Nc3ccccc3)nc(Sc3nc(C)cc(C)n3)n2)n1 | -4.94% |
| O=C(NCCCc1ccncc1)C1CCC(=O)N(Cc2cccc(C(F)(F)F)c2)C1 (stereo not shown) | -18.7% |
| O=C(Nc1ccc(F)cc1F)c1cc2ncc(CCCl)cn2n1 | -12.3% |
| Cc1ccc(C)c(N2CCN(C(=O)Cn3cccc3)CC2)c1 | -19% |
| Nc1c2c(nc3ccccc13)N(C1CCCCC1)CC2 | -65.6% |
| Cc1ccc(-c2ccc(=O)n(CC(=O)N3CCC4(CC3)OCCO4)n2)cc1 | 5.07% |
| CCN(CC)CCNC(=S)Nc1ccc2nc3n(c(=O)c2c1)CCCCC3 | 0.152% |
| O=C(CN1CCC(NC(=O)c2ccccc2F)CC1)Nc1ccc2c(c1)OCO2 | -41.7% |
| CCC(=O)c1ccc2c(c1)N(CCCN(C)C)c1ccccc1S2.Cl | -63.5% |
| CCc1nc2c(c(=O)c3ccccc3n2C)c(=O)n1C1CCCCCC1 | -1.73% |
| COc1ccc(NC(=O)C(C)SCc2ccccc2)cc1OC (stereo not shown) | -1.56% |
| Cc1csc2c(N3CCN(C(=O)Nc4ccc(OC(F)(F)F)cc4)CC3)ncnc12 | -32.9% |
| O=C(CN1CCC(c2nc3ccccc3[nH]2)CC1)NCc1ccc2c(c1)OCO2 | -84.3% |
| CCC(=O)Nc1ccc(C(=O)CSc2nnc(-c3ccc(NS(=O)(=O)CC)cc3)o2)cc1OC | 5.26% |
